sEH act – activators of human soluble epoxide hydrolase | P34913 | hit rate 0.04% among 91,000 | purified human sEH enzymatic activity, activator screen | activation, % at 2 µM; in the data active means activation above about 37%
CYP2C9 activ – CYP2C9 (human) activation | hit rate 1.4% among 96,000 | P11712 | activation factor at 5 µM | recombinant CYP2C9, luciferin-H conversion, luminescence; active compounds read high; factor 1 = untreated enzyme, 0 = blocked;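 active means activation factor of 2 or more for CYP2C9 at a 5 µM dose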;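 further: 0 = sulfaphenazole-blocked wells and 1 = vehicle-only wells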
Target sequence (P11712 whole entry, looked up): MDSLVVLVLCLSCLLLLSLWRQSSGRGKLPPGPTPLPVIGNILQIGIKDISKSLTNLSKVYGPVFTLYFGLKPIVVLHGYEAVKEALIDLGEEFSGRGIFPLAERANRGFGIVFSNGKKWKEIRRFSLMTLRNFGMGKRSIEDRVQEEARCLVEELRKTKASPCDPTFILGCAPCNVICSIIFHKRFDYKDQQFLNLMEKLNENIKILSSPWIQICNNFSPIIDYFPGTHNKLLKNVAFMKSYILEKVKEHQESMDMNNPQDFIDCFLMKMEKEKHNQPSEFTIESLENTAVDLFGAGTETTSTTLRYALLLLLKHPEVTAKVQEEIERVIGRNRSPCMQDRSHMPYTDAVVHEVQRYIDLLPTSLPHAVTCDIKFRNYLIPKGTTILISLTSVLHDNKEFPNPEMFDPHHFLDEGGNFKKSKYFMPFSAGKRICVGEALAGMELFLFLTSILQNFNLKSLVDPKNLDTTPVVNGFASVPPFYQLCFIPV
sEH inhibitor – soluble epoxide hydrolase (human) inhibition; P34913; hit rate 0.34% among 91,000; recombinant human sEH enzymatic activity assay; inhibition, % at 2 µM; in the data active means inhibition above about 80%
CYP2C19 activ – activators of human cytochrome P450 2C19; P33261; recombinant CYP2C19, luciferin-H EGE luminescence; active compounds read high; 0 = fully inhibited enzyme, 1 = untreated enzyme; activation factor at 5 µM; 96,000 tested, under 10 active; AID 1025;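 active means activation factor of at least 2 at 5 µM in the primary screen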;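 further: 0 = wells with 2.5 mM tranylcypromine and 1 = vehicle-only wells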
CYP2C19 inhib – blocks human cytochrome P450 2C19; P33261; CYP2C19 Supersomes, luciferin-H EGE luminescence, 30 min; inhibition, % at 5 µM; hit rate 21% among 96,000; AID 778;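 active means CYP2C19 inhibition above a set limit at 5 µM in the primary screen, cut at about 50% in these data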;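 further: plate controls were negative control wells for no effect and 2.5 mM tranylcypromine positive control for full effect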
CYP2C9 inhib – blocks human cytochrome P450 2C9 | P11712 | CYP2C9 Supersomes, luciferin-H conversion, luminescence | inhibition, % at 5 µM | hit rate 20% among 96,000;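 active means blocking of liver enzyme CYP2C9 beyond about 50% at 5 µM, limit read from the data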
Active calls of the source: *; . = no result shown. Hits are enriched below; roughly 27% of the tested compounds scored in any of these assays.

SMILES	sEH act	CYP2C9 activ	sEH inhibitor	CYP2C19 activ	CYP2C19 inhib	CYP2C9 inhib
CCOC(=O)C1CCC2(CC1)C(C#N)=C(N)Oc1n[nH]c(C)c12 (stereo not drawn)	5.5	.	-2.9	.	.	.
CC(C)CNC(=S)NNC(=O)c1csc2ccccc12	9.0	1.1	-7.7	0.8	23.5	-7.5
Cc1c(/C=N/n2cnnc2)c2ccccc2n1C	-4.2	0.8	2.3	0.2	76.6*	20.3
CCOc1cc(S(=O)(=O)NCCc2ccccc2C)c(OCC)cc1-n1cnnn1	11.5	0.1	-12.1	0.2	83.7*	88.7*
CN(C)c1ccc(CN2CCCCCC2)cc1	.	0.3	.	0.4	55.0*	67.0*
COc1ccc(NC(=O)Nc2cc(C)ccc2OC(F)F)c(OC)c1	-3.0	0.7	3.2	0.7	33.0	30.1
CCOC(=O)CSc1ccc2nnc(-c3ccccc3)n2n1	.	0.8	.	1	-2.0	24.0
CCOC(=O)Cc1ccc(NC(=O)c2ccc(C(C)(C)C)cc2)cc1	3.1	1	-2.4	0.6	39.8	1.1
O=S(=O)(Nc1ccc(-n2cccc2)cc1)c1ccc(Cl)cc1Cl	3.5	0	-1.1	0	99.6*	100.0*
CCOC(=O)C1=C(C)NC(C)=C(C(=O)OCC)C1C(=O)OCC(=O)N1c2ccccc2CC1C (stereo not drawn)	15.4	0	-15.0	0.1	92.7*	99.9*
CCC(C)n1nccc1NC(=O)C(C)OC(=O)c1cc2ccccc2[nH]1 (stereo not drawn)	16.2	0.7	-13.8	0	97.0*	30.4
O=C(CSc1ccc2nnc(-c3ccc(Cl)cc3)n2n1)N1CCc2ccccc21	1.9	0.1	-2.9	1.1	-13.2	85.1*
O=c1cc(CSc2nc3ccccc3[nH]2)c2ccccc2[nH]1	-14.0	0.6	14.8	0.7	34.2	38.0
CCCCNS(=O)(=O)c1ccc(OC)c(C)c1	-5.3	.	10.2	.	.	.
COC(=O)c1cc(=O)n(Cc2ccc3c(c2)OCO3)c(=Nc2ccc(F)c(Cl)c2)s1	-16.5	0.4	14.3	0.9	10.7	56.9*
CC(CCO)Nc1nc2c(c(=O)n(C)c(=O)n2C)n1Cc1cccc(Br)c1 (stereo not drawn)	9.5	0.5	-10.0	0.4	59.5*	49.3
N#Cc1c(NC(=O)CSc2ncccn2)oc(-c2ccccc2)c1-c1ccccc1	-10.9	.	14.0	.	.	.
O=C(C1CCCN(c2nnc(-n3cccc3)s2)C1)N1CCN(c2ccccc2)CC1 (stereo not drawn)	-13.9	0.5	14.5	0.3	67.9*	48.6
N#Cc1ccc(-c2ccccc2)nc1SCC(=O)c1cccc(Cl)c1	-2.2	0.4	4.9	0.7	30.6	63.0*
CCSc1nc2ccccc2[nH]1	-11.3	1.3	13.9	1.1	-5.6	-27.2
COc1ccc(-c2cc(-c3ccc(OC)cc3)[nH]n2)cc1	-7.7	0.8	8.1	0.7	26.2	24.0
CCOc1cc(C2c3c(oc4cc(C)c(Cl)cc4c3=O)C(=O)N2Cc2ccco2)ccc1O (stereo not drawn)	-12.6	0.9	12.3	1.1	-5.0	13.7
C=CCn1c(-c2ccc(OC)cc2)nc2ccccc21	-7.0	0.2	6.3	0.3	72.6*	76.5*
CCOC(=O)C1CCN(C(=O)CNS(=O)(=O)c2cccs2)CC1	.	0.9	.	0.7	30.9	5.9
CCOC(=O)C1C(=O)NC(N2CCN(Cc3ccccc3)CC2)=NC1c1ccco1 (stereo not drawn)	1.6	0.9	-0.1	1.1	-9.3	11.3
SMILES	sEH act	CYP2C9 activ	sEH inhibitor	CYP2C19 activ	CYP2C19 inhib	CYP2C9 inhib
O=c1n(Cc2ccccc2F)c2ccccc2n1Cc1ccccc1F	-4.3	.	7.4	.	.	.
CC(=O)C1=C(O)C=C(c2ccco2)CC1c1ccco1 (stereo not drawn)	-0.6	0.5	0.1	0.5	50.3*	50.9*
Cc1ccc(SCC(=O)NCCN2C(=O)CSC2=O)c(C)c1	-15.5	.	18.6	.	.	.
COc1cc(-c2c(C#N)c(N)nc(SCc3ccncc3)c2C#N)cc(OC)c1OC	.	0	.	0	100.0*	100.4*
CCOC(=O)c1sc(NC(=O)CCN2C(=O)c3cccc([N+](=O)[O-])c3C2=O)c(C(=O)OCC)c1C	-1.8	0.4	0.7	0.5	48.7	56.7*
CCC(C)OC(=O)C1=C(C)O[C@]23OC(N)=C(C#N)[C@]12C(=O)c1ccccc13 (stereo partly drawn)	3.1	.	-0.1	.	.	.
CC(C)(C)C1(C)OC(C(=O)NC2CCCCC2)C(C(=O)NC2CCCCC2)O1 (stereo not drawn)	.	0.9	.	0.8	17.9	11.8
COc1ccccc1N1CCN(C(=O)c2c(-c3ccccc3Cl)noc2C)CC1	.	0.3	.	0.1	93.9*	65.1*
c1ccc(-c2csc3nnc(SCc4ccc5c(c4)OCO5)n23)cc1	-2.5	0.1	2.2	0.1	92.2*	91.8*
O=C(/C=C/Nc1cccc(C(F)(F)F)c1)c1ccc(Oc2ncccn2)cc1	-0.3	1.1	-1.7	0.7	29.4	-5.4
O=C(NC1CCCCC1)c1cc(-c2ccco2)on1	.	2.8*	.	1	-0.1	-176.4
CC12CCC(C(=O)N3CCCc4ccccc43)(CC1=O)C2(C)C (stereo not drawn)	3.2	1	-4.5	0.6	43.9	4.8
COc1cccc(-c2nn(C)c3sc(C(=O)N4CCOCC4)cc23)c1	0.8	0.4	-3.5	0.7	31.6	60.0*
Clc1ccc(OCCCc2nc(-c3cccnc3)no2)c(Cl)c1	8.4	0.7	-8.9	0.9	11.3	30.1
COc1ccc(CN2CCN(S(=O)(=O)c3ccc(F)cc3)CC2)c(OC)c1OC	-3.8	0.6	3.9	0.1	86.8*	40.3
Cc1ccc(C(=O)Nc2cccc(C(=O)NCc3ccco3)c2)cc1	-4.8	0.2	7.5	0.9	12.1	83.1*
COCCSc1ccccc1C(=O)N1CCN(Cc2ccc3c(c2)OCO3)CC1	-12.2	0.8	15.3	0.9	11.7	19.2
COC(=O)CSc1nc(C(C)C)nc2ccccc12	7.1	0.6	-8.8	0.2	80.0*	43.4
CN(C)CCCNS(=O)(=O)c1cc(Cl)ccc1Cl	10.7	1.1	-7.4	0.8	17.1	-10.1
CCn1cc(C(=O)NCC2CCCO2)c(=O)c2cc(S(=O)(=O)N(C)C)ccc21 (stereo not drawn)	17.1	.	-17.4	.	.	.
CCNc1nc(SC)nc(N(C#N)CC(=O)OC)n1	12.7	1.3	-10.2	1	3.3	-25.5
CCOC(=O)c1[nH]cnc1C(=O)Nc1ccncc1	0.5	0.5	-0.6	0.7	33.0	54.2*
Cc1ccc2c(c1)NC(=O)C(CC(=O)NCCCN1CCCC1)O2 (stereo not drawn)	.	1	.	1	-1.6	4.5
CCCn1c2ccc(/C(C)=N\O)cc2c2cc(/C(C)=N/O)ccc21	0.7	1	2.1	1.1	-7.7	0.4

Source: PubChem
